Screening results from PubChem.
KB-V1 cytotox: KB-V1 MDR subline cytotoxicity | KB-V1 MDR cells viability, CellTiter-Glo, 72 h | Potency, µM (series often up to 46.1 µM), most hits filed as cytotoxic | 400,000 compounds, 3.4% hits; note: nearly all actives have a fitted effect of over 60% in size
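Cytotoxicity via CellTiter-Glo luminescence after 72 h compound exposure at 37 degrees C. Cells: drug-selected KB-V1 line, DMEM phenol-red free plus 10% FBS. Compounds tested at multiple concentrations; normalized data fitted to concentration-effect curves.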
HT1080-NT tox: kills 2HG-producing HT-1080-NT fibrosarcoma cells. HT-1080-NT fibrosarcoma viability, CellTiter-Glo ATP luminescence, 48 h. Potency, µM (titrated, usually from 46.1 µM), without a hit: top-dose activity, negative = less viability, actives largely listed as cytotoxic. 360,000 compounds, 1.6% hits;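 note: NT is the 2HG producing partner of a matched IDH1 knockdown line; 0% = DMSO-treated cells and -100% = media-only wells without cells; nearly all actives have a fitted effect of over 55% in size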
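Compounds were tested in concentration-response format on HT-1080-NT cells for 48 hours at 37 degrees C. Cell viability came from CellTiter-Glo luminescence; curves were classified by r2, response magnitude and activity.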
KB-3-1 tox: KB-3-1 parental cell cytotoxicity; KB-3-1 viability, CellTiter-Glo ATP luminescence, 72 h; Potency, µM (doses to about 46.1 µM), usual class: cytotoxic; 400,000 compounds, 1.4% hits; note: nearly all actives have a fitted effect of over 60% in size
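Cytotoxicity in the drug-sensitive parental line KB-3-1 was scored as loss of CellTiter-Glo luminescence following 72 h incubation with compound. Values come from curve fitting of normalized concentration-response data.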
TDP1 cell CPT: growth inhibition of DT40 Tdp1-/-;hTDP1 cells with camptothecin (screen for TDP1 inhibitors). chicken DT40 Tdp1-/-;hTDP1 cells + 20 nM CPT, ATP luminescence, 48 h. 420,000 compounds, 12% hits. AID 686979. Potency, µM (doses to about 46.2 µM), inactives show top-dose activity change, negative = growth inhibition, actives largely listed as inhibitors; note: nearly all actives have a fitted effect of over 55% in size
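Cell growth measured by CellTiter-Glo luminescence after a minimum 48 h, 37 C compound exposure with 20 nM CPT in Tdp1-knockout DT40 cells stably expressing hTDP1, seeded 400/well; qHTS titration format.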
DT40 TDP1 no CPT: qHTS for Inhibitors of human tyrosyl-DNA phosphodiesterase 1 (TDP1): qHTS in cells in absence of CPT; Potency, µM (doses to about 46.2 µM), without a hit: at the highest dose activity change, negative = growth inhibition, actives largely listed as inhibitors; DT40 Tdp1-/- hTDP1 cells, no CPT, ATP luminescence, 48 h; 420,000 compounds, 15% hits; note: nearly all actives have a fitted effect of over 55% in size
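Growth of hTDP1-complemented DT40 Tdp1-knockout cells is measured by ATP luminescence after at least 48 hr compound exposure at 37 °C, with DMSO substituting for the 20 nM CPT used in the parallel screen.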
HT1080 IDH1KD tx: HT-1080 IDH1 knockdown cell toxicity (counter line); HT-1080 IDH1 knockdown viability, ATP luminescence, 48 h; Potency, µM (doses to about 46.1 µM), without a hit: at the highest dose activity, negative = toxicity, actives largely listed as cytotoxic; 360,000 compounds, 2% hits;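 note: 0% = DMSO wells and -100% = cell-free medium wells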
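IDH1KD HT-1080 cells, 750/well, RPMI + 5% FBS; compound pinned after 2 h settling; 48 h, 37 °C; CellTiter-Glo luminescence; % activity normalised to DMSO and no-cell wells; curves fitted, classed by r2 and efficacy.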
Active calls of the source: *; i = inactive; ? = inconclusive; nt = no result given; [ ] = remark or other dose. Sampled rows, rich in hits. Any-hit rate of the full collection: about 19%. Calls come from the whole dose curve; as a rule, active = well fitted curve in the direction sought with a large enough effect; inconclusive = small, poorly fitted or top-dose-only effect, or another doubt; inactive = no such curve, though single readings can be large; an effect the other way counts as inactive or inconclusive. Unless noted, % is set by controls: 0 for no effect and ±100 for the full control effect; potency is the fitted concentration of half-maximal effect.

SMILES	KB-V1 cytotox	HT1080-NT tox	KB-3-1 tox	TDP1 cell CPT	DT40 TDP1 no CPT	HT1080 IDH1KD tx
CCC(C)NC(=O)c1nn(-c2ccc(C)cc2)nc1CO (configuration not stated)	nt	nt	nt	4%	-10%	nt
CN(C)c1ncc2nc(-c3ccccc3)c(=O)n(CCC#N)c2n1	nt	nt	nt	-5%	-2%	nt
NNc1ccc([N+](=O)[O-])c2[nH][nH]c(=O)c12	i	-1%	?	-6%	1%	-5%
NC(Cc1ccc(F)cc1)c1csc(Nc2cc(NCc3ccco3)ncn2)n1 (configuration not stated)	?	18µM*	i	23µM*	21µM*	16µM*
CC1CCN(CCOCCOc2ccc(Br)cc2Cl)CC1	23µM*	-24%	?	18µM*	21µM*	-29%
O=C(COC(=O)/C=C/c1cccc(F)c1)NC1CCCCC1	i	-3%	i	6%	-1%	15%
COc1ccc(C)cc1S(=O)(=O)NCC(c1ccco1)N1CCc2ccccc2C1 (configuration not stated)	?	1%	i	29µM*	?	-5%
COc1cc(CCCN2C(=S)NC[C@H]2Cc2ccc(O)cc2)cc(OC)c1OC	i	9%	i	?	15µM*	0%
CC1CCCN(CC(=O)Nc2ccc(S(=O)(=O)N3CCCCCC3)cc2)C1 (configuration not stated)	?	22µM*	i	?	?	?
Cc1sc2ncnc(Sc3ccccc3C(=O)Nc3ccc(C#N)cc3)c2c1C	i	-15%	i	21µM*	21µM*	-12%
COc1ccc(N2CCN(c3ncnc4c3cnn4-c3ccc(C)cc3C)CC2)cc1	4.6µM*	5%	i	?	12µM*	15%
CO/N=C(/C(=O)NC1C(=O)N2C(C(=O)O)=C(COC(N)=O)CSC12)c1ccco1 (configuration not stated)	nt	nt	nt	7%	0%	nt
Cc1nc(C)c(-c2nnc(-c3ccc(C(C)(C)C)cc3)o2)cc1C(=O)NN	i	-13%	i	?	23µM*	-22%
COC(=O)c1ccc(Cl)cc1NC(=O)N1CC2CCCN2c2ccccc21 (configuration not stated)	i	nt	i	?	?	nt
CCOC(=O)c1cccc(NC(=O)c2ccc3snnc3c2)c1	?	nt	i	?	18µM*	nt
Cc1cccc(-c2c3c(=O)n(C)c(=O)n(C)c3c3c(C)nc4ccccc4n23)c1	i	nt	i	?	6.5µM*	nt
COc1ccc(C(=S)Nc2ccc(C)cc2)cc1	i	5%	i	-24%	-4%	17%
COc1ccc(CCNC(=O)COC(=O)Cn2cnc3c2c(=O)n(C)c(=O)n3C)cc1	i	-2%	i	5%	0%	-6%
COC(=O)C1=C(C)NC(C)=C(C(=O)OC)C1c1cc2cc(C)ccc2[nH]c1=O	i	6%	i	-19%	-25%	6%
COc1cc(/C=C/c2noc(-c3ccccc3O)n2)cc(OC)c1OC	i	-13%	i	2%	?	-14%
Cc1cccc(-n2c(SCC(=O)N3CC(=O)Nc4ccccc43)nc3ccccc3c2=O)c1C	i	-30%	i	?	18µM*	?
COc1ccccc1-n1cnc(N)c1C(C)=O	i	1%	i	-7%	-10%	2%
O=C1SC(SC(=Nc2ccccc2)Nc2ccccc2)C(=O)N1c1ccccc1 (configuration not stated)	i	0%	?	15µM*	?	1%
Cc1cccc(CS(=O)(=O)Cc2ccc(C(=O)NCc3ccc(F)cc3)o2)c1	i	nt	i	21µM*	?	nt
O=C(N[C@@H]1c2ccccc2C2(CCN(C(=O)c3cc4ccccc4oc3=O)CC2)[C@H]1O)c1cccnc1	nt	nt	nt	-1%	-6%	nt
SMILES	KB-V1 cytotox	HT1080-NT tox	KB-3-1 tox	TDP1 cell CPT	DT40 TDP1 no CPT	HT1080 IDH1KD tx
O=C1c2ccccc2C(=O)N1CCc1csc(-c2ccccc2)n1	16µM*	-2%	?	-5%	-8%	-3%
CCOC(=O)c1cc(-c2ccccc2)n(CC(=O)N2CCCC2)c1C	i	9%	i	-29%	-15%	10%
COc1cc(CNCc2ccc(OC)cc2OC)cc(OC)c1	?	-4%	i	?	21µM*	-8%
Cc1ccc(CCNC(=O)CCCc2nnc3n(C)c(=O)c4sccc4n23)cc1	i	nt	i	?	?	nt
COc1ccc(C)cc1NC(=O)CCCN1C(=O)C(c2ccccc2)Oc2cccnc21 (configuration not stated)	i	0%	i	?	?	-5%
CC1(OC(=O)C2CCCC2)C(=O)C=C2C=C(c3ccsc3)N(CCCCO)C=C2C1=O (configuration not stated)	i	4%	i	-16%	-8%	14%
CCOC(=O)C1CCCN(C(=O)c2ccc3c(c2)N(Cc2ccccc2)C(=O)c2ccccc2S3=O)C1 (configuration not stated)	?	1%	i	?	18µM*	-3%
Cc1cc(C)cc(NC(=O)CN2CCN(c3ccccc3)CC2)c1	i	8%	i	-18%	?	-12%
O=C(Nc1ncccc1O)c1cccc(S(=O)(=O)N2CCN(c3ccc(F)cc3)CC2)c1	?	1%	i	?	?	-3%
Cc1c(NS(=O)(=O)c2ccc(C(C)(C)C)cc2)c(=O)n(-c2ccccc2)n1C	i	nt	i	-2%	-6%	nt
Cc1cc(C)cc(CC(=O)N2CCC2(C)C(=O)NS(=O)(=O)c2cc(C)ccc2F)c1 (configuration not stated)	i	22%	i	5%	2%	17%
CCOc1ccccc1/C=C/C(=O)c1ccc(Cl)cc1	i	-1%	i	?	16µM*	1%
COc1cccc(C(=O)Nc2nnc(SCC(=O)Nc3ccc(NC(C)=O)cc3)s2)c1	i	6%	i	2%	3%	12%
COc1ccc(NC(=O)CSc2ncc3c(n2)-c2ccccc2N(C)S3(=O)=O)cc1Cl	i	nt	i	?	?	nt
CN(CC(=O)Nc1cccc(F)c1)C(=O)c1cccc(S(=O)(=O)N2CCN(c3ccc(F)cc3)CC2)c1	i	-22%	?	21µM*	21µM*	?
O=C(C1CCCCC1)N1C[C@@H](O)[C@H](n2cc(-c3ccc(F)cc3)nn2)C[C@@H]1c1ccccc1	i	?	18µM*	?	15µM*	?
CC(C)(C)OC(=O)NCCCCCNC(=O)c1nc[nH]c1C(=O)N1CCc2ccccc2C1	i	4%	i	?	?	3%
